Screens (PubChem BioAssay)
ELG1 repair inh = inhibitors of ELG1-dependent DNA repair in HEK293T cells | HEK293T ELG1-luciferase reporter, luminescence, 16 h; DNA damage induced by 5-fluorouridine | Potency, µM (highest dose often 46.1 µM), for inactives: at the top dose activity change, negative = inhibition, usual class: inhibitors | hit rate 2.3% among 330,000; further: potency means the concentration at half of the fitted maximal effect; nearly all actives have a fitted effect of over 55% in size
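HEK293T cells expressing luciferase-tagged ELG1 (2,000/well) received 5-Fluorouridine plus compound or DMSO for 16 hr at 37 °C. Luciferase was read by ONE-Glo luminescence after 30 min at room temperature.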
HT1080NT lethal = kills 2HG-producing HT-1080-NT fibrosarcoma cells | hit rate 1.6% among 360,000 | Potency, µM (series often up to 46.1 µM), for inactives: at the top dose activity, negative = less viability, hits mostly cytotoxic | AID 686970 | HT-1080-NT fibrosarcoma viability, CellTiter-Glo ATP luminescence, 48 h;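 further: NT is the 2HG producing partner of a matched IDH1 knockdown line; potency means the concentration at half of the fitted maximal effect; 0% = DMSO-treated cells and -100% = media-only wells without cells; nearly all actives have a fitted effect of over 55% in size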
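Viability by CellTiter-Glo luminescence after 48 h compound exposure at 37C of HT-1080-NT cells (750/well, RPMI, 5% FBS). % activity scaled between DMSO wells and medium-only wells, then curve-fitted and categorized by curve class.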
TDP1 cell CPT = DT40-hTDP1 cell growth loss with CPT; chicken DT40 Tdp1-/-;hTDP1 cells + 20 nM CPT, ATP luminescence, 48 h; Potency, µM (doses to about 46.2 µM), without a hit: at the highest dose activity change, negative = growth inhibition, actives largely listed as inhibitors; hit rate 12% among 420,000; AID 686979; further: potency means the concentration at half of the fitted maximal effect; nearly all actives have a fitted effect of over 55% in size
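Chicken DT40 Tdp1-/- cells complemented with human TDP1, 400 cells/well, exposed to compounds plus 20 nM camptothecin for at least 48 h at 37 C; viability read as ATP content by CellTiter-Glo luminescence.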
IL1B secr inh = inflammasome signaling inhibition, IL-1 beta readout | activity change, % at 57.5 µM | THP-1 LPS/ATP IL-1B secretion, AlphaLISA, 16 h; active compounds read low | hit rate 4.7% among 360,000; in the data active means activity change below about -50%; inconclusive means mostly about -30% to -49%
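Secreted IL-1B measured by AlphaLISA bead assay after 16 h compound exposure of THP-1 cells; compounds (final up to 57.5 uM) added 1 h before LPS (250 ng/mL) and ATP (1.25 mM) stimulation; lower signal means less secretion.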
HT1080 IDH1KD tx = kills HT-1080 cells with IDH1 knockdown. HT-1080 IDH1 knockdown viability, ATP luminescence, 48 h. Potency, µM (highest dose often 46.1 µM), for inactives: at the top dose activity, negative = toxicity, actives largely listed as cytotoxic. hit rate 2% among 360,000;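 further: potency means the concentration at half of the fitted maximal effect; 0% = DMSO wells and -100% = cell-free medium wells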
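Using the IDH1-knockdown HT-1080 line run in the same batch and compound series as the NT line, viability after 48 h at 37 °C was determined by CellTiter-Glo luminescence and expressed as % activity.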
DT40 TDP1 no CPT = qHTS for Inhibitors of human tyrosyl-DNA phosphodiesterase 1 (TDP1): qHTS in cells in absence of CPT | DT40 Tdp1-/- hTDP1 cells, no CPT, ATP luminescence, 48 h | Potency, µM (titrated, usually from 46.2 µM), inactives show top-dose activity change, negative = growth inhibition, most hits filed as inhibitors | hit rate 15% among 420,000 | AID 686978, 2013; further: potency means the concentration at half of the fitted maximal effect; nearly all actives have a fitted effect of over 55% in size
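Chicken DT40 Tdp1-/- cells stably complemented with human TDP1 were seeded at 400 cells/well with DMSO in place of 20 nM camptothecin. After compound pinning, cells grew at least 48 hr at 37 °C; viability read by CellTiter-Glo luminescence.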
The depositor's hits bear a star; ? = inconclusive; nt = not tested or not shown. The list is not random: actives were taken first. Their share in the collection is about 19%. Unless noted, the call rests on the fitted dose curve; in most records, active means well fitted curve in the direction sought with a large enough effect; inconclusive means small, poorly fitted or top-dose-only effect, or another doubt; inactive means no such curve, though single readings can be large; an effect the other way counts as inactive or inconclusive. Unless noted, on the % scale 0 is the no-effect control and ±100 the full control effect.

SMILES	ELG1 repair inh	HT1080NT lethal	TDP1 cell CPT	IL1B secr inh	HT1080 IDH1KD tx	DT40 TDP1 no CPT
CC(C)(C)C(=O)N1CCN(S(=O)(=O)c2ccc3c(c2)OCCCO3)CC1	-10%	-19%	?	5	-12%	18µM*
Cc1cccc(N2CC(c3nc4ccccc4n3CCC3CCCCC3)CC2=O)c1 (stereo unspecified)	nt	nt	?	nt	nt	18µM*
CNC(=S)N1N=C(c2ccccc2)CC1c1ccccc1Cl (stereo unspecified)	4%	-2%	?	27	14%	?
Cc1cc(NC(=O)c2cccc(C(=O)Nc3cc(C)on3)n2)no1	?	-16%	0.18µM*	0	-25%	0.65µM*
Nc1[nH]n(-c2ccccc2)c(=O)c1N=Nc1ccc2c(c1)OCCO2	?	-16%	?	-73*	-13%	?
CC(C)c1c(C(=O)N/N=C/c2cccc(OCc3ccccc3)c2)nnn1-c1nonc1N	-19%	0%	3%	-84*	-10%	-26%
CCc1ccc2occ(CC(=O)Nc3nnc(C)s3)c2c1	nt	nt	-6%	nt	nt	-24%
CCS(=O)(=O)N1Cc2ccccc2CC1C(=O)Nc1cccc(OC)c1 (stereo unspecified)	2.3µM*	8%	-16%	50	8%	-10%
COCCNC(=O)C1CCCN(C(=O)c2sc(-c3ccccc3)nc2C)CC1 (stereo unspecified)	nt	3%	13%	-2	12%	7%
Cc1ccc(C[n+]2ccccc2)cc1	?	-3%	8.2µM*	46	-16%	9.2µM*
Cc1cccc(C)c1NC(=O)c1sccc1SCC#N	3%	3%	11µM*	7	-9%	?
OCCN1CCN(c2ncnc3c2ncn3[C@H]2CN(Cc3ccc(-c4ccccc4)cc3)C[C@@H](CO)O2)CC1	nt	21µM*	5.2µM*	-16	?	6.5µM*
Cc1cc(O)c(C(C)C)cc1NC(=O)Nc1ccc([N+](=O)[O-])cc1	nt	-23%	-14%	?	?	?
COc1cc(NC(=O)c2cc3c(=O)n(Cc4ccco4)ccc3nc2C)cc(OC)c1OC	nt	nt	8%	nt	nt	0%
O=C(Nc1cccc(Cl)c1)Nc1cccc(Cl)c1	-28%	?	15µM*	-21	-21%	12µM*
Cc1noc(C)c1C(=O)N1CCC2(CCCN(Cc3ccccc3)C2)CC1	nt	nt	4%	nt	nt	-7%
Cc1cc(C)c2c(=O)nc(SCc3ccccc3C)n(C3CC3)c2n1	nt	nt	-22%	nt	nt	-16%
CCc1ccc(C2C(C(=O)Nc3ccccc3C)=C(C)Nc3nc(SCc4cccc(OC)c4)nn32)cc1 (stereo unspecified)	nt	nt	-5%	nt	nt	-19%
Cc1cccc(NC(=O)Cc2c(F)cccc2Cl)n1	?	6%	0%	-21	-9%	-11%
CCOc1ccccc1/C=C(\C#N)C(=O)NC1CC1	nt	-3%	-19%	0	-3%	-18%
CC1(C)SC2C(NC(=O)C(N)c3ccccc3)C(=O)N2C1C(=O)O (stereo unspecified)	nt	nt	-1%	nt	nt	2%
Cc1ccc(-c2nc3cnccn3c2Nc2ccc(C(C)C)cc2)o1	nt	4%	?	nt	6%	10µM*
COc1cc(NC(=O)N(Cc2ccco2)C2CCN(C(C)=O)CC2)cc(OC)c1OC	nt	nt	-2%	nt	nt	-13%
Cc1ccc(-n2nc3c(=O)n(C(C)C(=O)NCc4ccc(Cl)cc4)nc(C)c3c2C)cc1 (stereo unspecified)	?	0%	?	0	4%	-22%
CCCN(CC(=O)Nc1ccccc1OC)C(=O)c1ccc(COc2ccccc2)o1	-8%	4%	16µM*	9	3%	?
SMILES	ELG1 repair inh	HT1080NT lethal	TDP1 cell CPT	IL1B secr inh	HT1080 IDH1KD tx	DT40 TDP1 no CPT
O=c1c(-c2cccs2)nc2cnc(N3CCNCC3)nc2n1C1CC1	nt	nt	?	nt	nt	21µM*
N#CCC(=O)N/N=C/c1cc(-c2ccccc2)n(-c2ccc(Cl)cc2)c1-c1ccccc1	-3%	?	?	29	21µM*	?
O=C(Nc1ccccc1C(F)(F)F)c1c(F)cccc1Cl	2%	-1%	-5%	-24	-7%	2%
CCOC(=O)N1CCN(C(=O)CNS(=O)(=O)c2c(C)cc(C)cc2C)CC1	-2%	-13%	-7%	-16	-3%	-9%
O=S(=O)(c1ccccc1Br)N1CCN(c2nc(-c3ccccc3)nc3ccccc23)CC1	nt	nt	?	nt	nt	14µM*
COc1ccc(C(CNC(=O)c2oc3ccc(Br)cc3c2C)N2CCCCC2)cc1 (stereo unspecified)	?	5%	13µM*	-82*	7%	9.2µM*
Cc1cccc(N2CCN(C(=O)CCC(=O)N3CCOc4ccc(Cl)cc43)CC2C)c1 (stereo unspecified)	?	-17%	?	?	-14%	?
O=C(Nc1cccnc1)Nc1cc(Cl)cc(Cl)c1	-10%	1%	10µM*	-101*	-8%	23µM*
Cc1nn(-c2ccc(Cl)cc2)c2[nH]c(=O)c(CNCc3ccc4c(c3)OCO4)cc12	?	-13%	18µM*	-16	-1%	18µM*
CCOc1cc(/C=C2/SC(=Nc3ccccc3)N(Cc3cccnc3)C2=O)ccc1OCC#N	18µM*	-16%	16µM*	-8	?	23µM*
N[C@H](C(=O)O)c1nn[nH]n1	nt	nt	-10%	nt	nt	-9%
CCOC(=O)N/N=C\c1ccc(-c2cc(Cl)ccc2Cl)o1	-28%	-22%	?	45	-25%	-22%
Cc1ccc(S(=O)(=O)NN=Cc2cc(Cl)ccc2O)cc1	nt	-11%	-15%	6	-13%	-30%
N#CCCN1CCN(C(=S)c2ccc(-c3cccc(Cl)c3)o2)CC1	?	-6%	?	-24	-28%	-29%
NS(=O)(=O)c1ccc(NC(=O)c2ccc3c(c2)CCCC3)cc1	0%	-3%	-11%	20	-7%	-16%
